In ChEMBL document CHEMBL1961873, “Compounds: GSK PKIS; Assays: Nanosyn kinase panel” (2012):

Legend:
[1] = tested on: Epidermal growth factor receptor (Homo sapiens), P00533 [T790M]; details: at 1 µM
[2] = tested on: Epidermal growth factor receptor (Homo sapiens), P00533 [L858R,T790M]; details: at 0.1 µM
[3] = tested on: Epidermal growth factor receptor (Homo sapiens), P00533 [L858R,T790M]; details: at 1 µM
[4] = biological target: Ephrin type-A receptor 2 (Homo sapiens) (UniProt P29317); details: at 0.1 µM
[5] = biological target: Ephrin type-A receptor 2 (Homo sapiens) (UniProt P29317); details: at 1 µM
[6] = biological target: T1, Ephrin type-A receptor 3 (Homo sapiens) (UniProt P29320); details: at 0.1 µM
T1 sequence (whole entry): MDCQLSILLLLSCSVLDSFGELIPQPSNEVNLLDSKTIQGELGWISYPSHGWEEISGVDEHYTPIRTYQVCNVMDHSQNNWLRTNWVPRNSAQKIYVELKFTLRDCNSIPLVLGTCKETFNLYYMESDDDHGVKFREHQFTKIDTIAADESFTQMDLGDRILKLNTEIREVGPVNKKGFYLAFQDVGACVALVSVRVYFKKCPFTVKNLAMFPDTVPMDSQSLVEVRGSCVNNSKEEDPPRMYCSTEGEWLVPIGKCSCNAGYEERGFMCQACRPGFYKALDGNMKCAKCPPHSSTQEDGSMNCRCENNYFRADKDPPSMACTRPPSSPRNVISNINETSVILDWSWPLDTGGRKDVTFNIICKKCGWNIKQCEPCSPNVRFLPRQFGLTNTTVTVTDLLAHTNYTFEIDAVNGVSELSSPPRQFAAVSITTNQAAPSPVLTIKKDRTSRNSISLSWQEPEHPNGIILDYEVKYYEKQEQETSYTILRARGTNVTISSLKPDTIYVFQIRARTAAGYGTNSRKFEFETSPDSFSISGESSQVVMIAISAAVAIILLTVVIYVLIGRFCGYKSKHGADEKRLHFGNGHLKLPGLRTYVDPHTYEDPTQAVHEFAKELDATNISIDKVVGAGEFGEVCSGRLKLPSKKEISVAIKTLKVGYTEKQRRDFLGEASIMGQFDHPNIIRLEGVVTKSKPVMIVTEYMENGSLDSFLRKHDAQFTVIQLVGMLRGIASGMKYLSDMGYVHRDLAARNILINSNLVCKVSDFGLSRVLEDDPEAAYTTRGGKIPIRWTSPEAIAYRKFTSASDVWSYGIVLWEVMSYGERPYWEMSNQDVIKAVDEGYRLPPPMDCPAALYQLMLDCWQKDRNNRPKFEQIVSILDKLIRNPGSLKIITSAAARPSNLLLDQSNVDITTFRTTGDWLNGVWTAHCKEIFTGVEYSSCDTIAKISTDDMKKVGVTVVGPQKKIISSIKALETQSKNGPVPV

[7] = biological target: T1, Ephrin type-A receptor 3 (Homo sapiens); details: at 1 µM
[8] = biological target: Ephrin type-A receptor 4 (Homo sapiens) (UniProt P54764); details: at 0.1 µM
[9] = biological target: Ephrin type-A receptor 4 (Homo sapiens) (UniProt P54764); details: at 1 µM
[10] = biological target: T2, Ephrin type-B receptor 2 (Homo sapiens) (UniProt P29323); details: at 0.1 µM
T2 sequence (whole entry): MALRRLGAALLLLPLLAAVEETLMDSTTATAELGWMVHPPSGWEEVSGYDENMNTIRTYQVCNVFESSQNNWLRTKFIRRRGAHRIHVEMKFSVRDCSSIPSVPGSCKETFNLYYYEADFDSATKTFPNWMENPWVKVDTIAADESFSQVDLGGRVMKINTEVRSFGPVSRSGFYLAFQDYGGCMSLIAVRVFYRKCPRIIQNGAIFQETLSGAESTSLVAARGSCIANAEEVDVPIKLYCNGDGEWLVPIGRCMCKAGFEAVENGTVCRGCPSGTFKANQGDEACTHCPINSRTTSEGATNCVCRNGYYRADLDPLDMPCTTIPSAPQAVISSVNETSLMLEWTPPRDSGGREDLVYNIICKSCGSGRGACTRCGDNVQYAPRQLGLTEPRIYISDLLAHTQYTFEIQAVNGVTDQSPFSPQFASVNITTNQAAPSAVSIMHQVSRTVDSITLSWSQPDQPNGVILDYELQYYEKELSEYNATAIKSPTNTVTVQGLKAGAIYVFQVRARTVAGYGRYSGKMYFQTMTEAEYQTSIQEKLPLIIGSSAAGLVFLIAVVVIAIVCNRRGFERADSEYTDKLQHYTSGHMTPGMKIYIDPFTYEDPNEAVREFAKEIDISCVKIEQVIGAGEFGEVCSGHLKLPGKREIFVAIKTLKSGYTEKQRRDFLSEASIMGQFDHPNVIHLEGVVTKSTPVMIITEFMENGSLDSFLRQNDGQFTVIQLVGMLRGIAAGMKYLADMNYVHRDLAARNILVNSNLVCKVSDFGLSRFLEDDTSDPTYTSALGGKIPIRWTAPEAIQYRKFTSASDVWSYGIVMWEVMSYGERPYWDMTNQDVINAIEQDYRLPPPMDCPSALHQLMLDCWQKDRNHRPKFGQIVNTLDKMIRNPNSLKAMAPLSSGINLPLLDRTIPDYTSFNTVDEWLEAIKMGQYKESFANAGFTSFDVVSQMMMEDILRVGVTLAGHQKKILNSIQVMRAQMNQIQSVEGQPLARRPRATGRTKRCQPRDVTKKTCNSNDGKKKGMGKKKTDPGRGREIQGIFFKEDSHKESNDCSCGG

[11] = biological target: T2, Ephrin type-B receptor 2 (Homo sapiens); details: at 1 µM
[12] = biological target: T3, Ephrin type-B receptor 3 (Homo sapiens) (UniProt P54753); details: at 0.1 µM
T3 sequence (whole entry): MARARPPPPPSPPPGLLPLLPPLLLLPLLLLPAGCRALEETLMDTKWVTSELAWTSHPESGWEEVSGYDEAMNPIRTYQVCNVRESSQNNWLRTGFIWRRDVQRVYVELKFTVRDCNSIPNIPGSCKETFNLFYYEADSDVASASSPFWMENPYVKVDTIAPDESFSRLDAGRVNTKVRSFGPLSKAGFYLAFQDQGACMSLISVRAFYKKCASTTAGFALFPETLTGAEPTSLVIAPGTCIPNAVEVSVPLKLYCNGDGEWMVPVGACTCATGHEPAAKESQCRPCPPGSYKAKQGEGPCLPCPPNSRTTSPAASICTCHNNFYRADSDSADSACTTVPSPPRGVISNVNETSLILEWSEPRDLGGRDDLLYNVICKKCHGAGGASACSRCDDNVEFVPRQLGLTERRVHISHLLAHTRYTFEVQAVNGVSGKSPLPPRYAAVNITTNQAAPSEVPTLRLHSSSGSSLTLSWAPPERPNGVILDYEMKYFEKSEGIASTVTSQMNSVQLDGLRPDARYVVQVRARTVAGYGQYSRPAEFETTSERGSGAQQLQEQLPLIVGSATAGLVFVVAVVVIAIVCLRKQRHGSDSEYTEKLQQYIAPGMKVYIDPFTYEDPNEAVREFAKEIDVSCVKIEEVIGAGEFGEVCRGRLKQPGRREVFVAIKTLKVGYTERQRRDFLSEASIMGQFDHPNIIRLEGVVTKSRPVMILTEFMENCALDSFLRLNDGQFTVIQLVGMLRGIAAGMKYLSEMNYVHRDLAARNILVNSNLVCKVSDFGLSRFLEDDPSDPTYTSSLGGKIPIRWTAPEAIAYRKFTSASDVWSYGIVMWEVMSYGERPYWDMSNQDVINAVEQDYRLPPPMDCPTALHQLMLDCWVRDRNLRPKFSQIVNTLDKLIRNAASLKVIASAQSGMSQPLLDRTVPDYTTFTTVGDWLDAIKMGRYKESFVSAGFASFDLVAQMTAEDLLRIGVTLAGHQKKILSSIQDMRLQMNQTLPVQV

[13] = biological target: T3, Ephrin type-B receptor 3 (Homo sapiens); details: at 1 µM
[14] = biological target: T4, Ephrin type-B receptor 4 (Homo sapiens) (UniProt P54760); details: at 0.1 µM
T4 sequence (whole entry): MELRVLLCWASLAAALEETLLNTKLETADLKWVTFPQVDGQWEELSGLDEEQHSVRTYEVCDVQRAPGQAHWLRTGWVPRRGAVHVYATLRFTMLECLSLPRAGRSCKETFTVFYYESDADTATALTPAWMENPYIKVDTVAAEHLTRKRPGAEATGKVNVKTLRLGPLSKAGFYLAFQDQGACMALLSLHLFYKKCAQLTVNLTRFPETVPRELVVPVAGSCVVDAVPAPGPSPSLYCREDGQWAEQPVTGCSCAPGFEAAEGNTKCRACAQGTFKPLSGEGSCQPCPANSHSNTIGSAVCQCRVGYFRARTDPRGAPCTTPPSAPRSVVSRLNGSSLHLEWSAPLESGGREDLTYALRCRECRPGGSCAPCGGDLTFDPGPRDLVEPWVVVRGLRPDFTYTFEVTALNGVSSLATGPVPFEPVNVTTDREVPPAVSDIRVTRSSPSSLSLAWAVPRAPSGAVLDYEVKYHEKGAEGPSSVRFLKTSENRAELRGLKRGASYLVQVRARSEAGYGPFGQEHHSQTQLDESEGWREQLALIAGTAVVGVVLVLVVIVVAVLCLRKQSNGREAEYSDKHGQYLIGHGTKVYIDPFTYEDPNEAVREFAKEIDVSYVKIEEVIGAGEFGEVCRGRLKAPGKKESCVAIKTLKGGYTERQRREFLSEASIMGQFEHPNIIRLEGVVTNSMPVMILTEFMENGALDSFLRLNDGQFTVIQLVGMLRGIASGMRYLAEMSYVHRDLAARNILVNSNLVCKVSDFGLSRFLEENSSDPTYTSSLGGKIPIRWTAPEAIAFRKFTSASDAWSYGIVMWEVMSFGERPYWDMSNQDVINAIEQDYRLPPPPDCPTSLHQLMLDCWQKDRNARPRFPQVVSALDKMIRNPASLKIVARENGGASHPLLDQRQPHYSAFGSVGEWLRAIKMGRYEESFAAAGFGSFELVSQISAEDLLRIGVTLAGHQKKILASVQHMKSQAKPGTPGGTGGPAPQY

[15] = biological target: T4, Ephrin type-B receptor 4 (Homo sapiens); details: at 1 µM
[16] = biological target: Receptor tyrosine-protein kinase erbB-2 (Homo sapiens) (UniProt P04626); details: at 0.1 µM
[17] = biological target: Receptor tyrosine-protein kinase erbB-2 (Homo sapiens) (UniProt P04626); details: at 1 µM
[18] = biological target: Receptor tyrosine-protein kinase erbB-4 (Homo sapiens) (UniProt Q15303); details: at 0.1 µM
[19] = biological target: Receptor tyrosine-protein kinase erbB-4 (Homo sapiens) (UniProt Q15303); details: at 1 µM
[20] = biological target: Tyrosine-protein kinase Fer (Homo sapiens) (UniProt P16591); details: at 0.1 µM;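 note: reported figures are averaged percent inhibition of FER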
Sequence of Tyrosine-protein kinase Fer (Homo sapiens) (P16591 whole entry, looked up): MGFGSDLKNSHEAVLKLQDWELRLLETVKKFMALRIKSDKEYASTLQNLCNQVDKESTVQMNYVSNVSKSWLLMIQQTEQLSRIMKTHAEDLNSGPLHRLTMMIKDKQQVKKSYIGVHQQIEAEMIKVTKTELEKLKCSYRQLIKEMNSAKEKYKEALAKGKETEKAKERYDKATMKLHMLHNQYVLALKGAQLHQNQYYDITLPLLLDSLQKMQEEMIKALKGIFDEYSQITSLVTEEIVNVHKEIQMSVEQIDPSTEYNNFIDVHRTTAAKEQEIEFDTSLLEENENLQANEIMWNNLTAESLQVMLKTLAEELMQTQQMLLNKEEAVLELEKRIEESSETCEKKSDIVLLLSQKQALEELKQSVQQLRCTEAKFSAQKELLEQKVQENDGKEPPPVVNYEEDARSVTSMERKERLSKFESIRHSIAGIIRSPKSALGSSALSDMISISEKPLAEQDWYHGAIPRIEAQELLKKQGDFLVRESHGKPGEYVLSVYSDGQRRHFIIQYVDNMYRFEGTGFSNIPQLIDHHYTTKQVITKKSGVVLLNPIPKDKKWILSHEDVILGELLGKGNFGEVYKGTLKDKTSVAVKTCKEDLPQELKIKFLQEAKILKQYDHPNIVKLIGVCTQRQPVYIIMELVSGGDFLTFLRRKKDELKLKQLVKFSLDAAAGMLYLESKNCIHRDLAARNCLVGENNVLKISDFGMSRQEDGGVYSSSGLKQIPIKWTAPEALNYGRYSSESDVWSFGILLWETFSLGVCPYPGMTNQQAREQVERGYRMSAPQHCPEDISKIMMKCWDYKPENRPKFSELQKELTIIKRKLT

Sequence of Ephrin type-A receptor 2 (Homo sapiens) (P29317 whole entry): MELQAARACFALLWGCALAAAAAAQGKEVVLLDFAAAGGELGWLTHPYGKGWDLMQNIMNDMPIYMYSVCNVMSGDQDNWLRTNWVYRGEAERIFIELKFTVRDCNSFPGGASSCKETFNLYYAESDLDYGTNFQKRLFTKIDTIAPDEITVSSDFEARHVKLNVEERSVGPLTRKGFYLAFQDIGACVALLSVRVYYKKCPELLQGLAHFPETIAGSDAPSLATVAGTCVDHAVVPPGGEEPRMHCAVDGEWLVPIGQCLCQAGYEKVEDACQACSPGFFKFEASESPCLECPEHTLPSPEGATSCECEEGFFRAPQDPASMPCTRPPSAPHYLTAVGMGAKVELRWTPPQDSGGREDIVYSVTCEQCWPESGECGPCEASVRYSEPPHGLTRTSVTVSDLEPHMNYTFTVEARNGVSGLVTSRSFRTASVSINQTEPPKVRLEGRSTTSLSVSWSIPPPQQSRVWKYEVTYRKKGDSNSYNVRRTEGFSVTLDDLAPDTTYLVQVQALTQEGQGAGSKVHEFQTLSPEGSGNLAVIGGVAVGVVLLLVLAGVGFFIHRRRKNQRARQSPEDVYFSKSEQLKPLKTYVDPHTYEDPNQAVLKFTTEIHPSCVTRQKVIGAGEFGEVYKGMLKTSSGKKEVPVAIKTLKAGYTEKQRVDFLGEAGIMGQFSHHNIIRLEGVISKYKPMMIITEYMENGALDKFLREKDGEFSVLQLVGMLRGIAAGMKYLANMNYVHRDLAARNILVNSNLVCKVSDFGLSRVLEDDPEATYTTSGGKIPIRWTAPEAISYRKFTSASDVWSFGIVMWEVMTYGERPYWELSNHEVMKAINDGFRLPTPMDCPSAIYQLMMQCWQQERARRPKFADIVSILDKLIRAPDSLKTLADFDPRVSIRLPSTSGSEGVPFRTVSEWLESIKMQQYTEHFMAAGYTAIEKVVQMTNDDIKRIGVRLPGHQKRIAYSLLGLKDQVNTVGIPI
Sequence of Epidermal growth factor receptor (Homo sapiens), P00533 [T790M] (P00533 whole entry T790M): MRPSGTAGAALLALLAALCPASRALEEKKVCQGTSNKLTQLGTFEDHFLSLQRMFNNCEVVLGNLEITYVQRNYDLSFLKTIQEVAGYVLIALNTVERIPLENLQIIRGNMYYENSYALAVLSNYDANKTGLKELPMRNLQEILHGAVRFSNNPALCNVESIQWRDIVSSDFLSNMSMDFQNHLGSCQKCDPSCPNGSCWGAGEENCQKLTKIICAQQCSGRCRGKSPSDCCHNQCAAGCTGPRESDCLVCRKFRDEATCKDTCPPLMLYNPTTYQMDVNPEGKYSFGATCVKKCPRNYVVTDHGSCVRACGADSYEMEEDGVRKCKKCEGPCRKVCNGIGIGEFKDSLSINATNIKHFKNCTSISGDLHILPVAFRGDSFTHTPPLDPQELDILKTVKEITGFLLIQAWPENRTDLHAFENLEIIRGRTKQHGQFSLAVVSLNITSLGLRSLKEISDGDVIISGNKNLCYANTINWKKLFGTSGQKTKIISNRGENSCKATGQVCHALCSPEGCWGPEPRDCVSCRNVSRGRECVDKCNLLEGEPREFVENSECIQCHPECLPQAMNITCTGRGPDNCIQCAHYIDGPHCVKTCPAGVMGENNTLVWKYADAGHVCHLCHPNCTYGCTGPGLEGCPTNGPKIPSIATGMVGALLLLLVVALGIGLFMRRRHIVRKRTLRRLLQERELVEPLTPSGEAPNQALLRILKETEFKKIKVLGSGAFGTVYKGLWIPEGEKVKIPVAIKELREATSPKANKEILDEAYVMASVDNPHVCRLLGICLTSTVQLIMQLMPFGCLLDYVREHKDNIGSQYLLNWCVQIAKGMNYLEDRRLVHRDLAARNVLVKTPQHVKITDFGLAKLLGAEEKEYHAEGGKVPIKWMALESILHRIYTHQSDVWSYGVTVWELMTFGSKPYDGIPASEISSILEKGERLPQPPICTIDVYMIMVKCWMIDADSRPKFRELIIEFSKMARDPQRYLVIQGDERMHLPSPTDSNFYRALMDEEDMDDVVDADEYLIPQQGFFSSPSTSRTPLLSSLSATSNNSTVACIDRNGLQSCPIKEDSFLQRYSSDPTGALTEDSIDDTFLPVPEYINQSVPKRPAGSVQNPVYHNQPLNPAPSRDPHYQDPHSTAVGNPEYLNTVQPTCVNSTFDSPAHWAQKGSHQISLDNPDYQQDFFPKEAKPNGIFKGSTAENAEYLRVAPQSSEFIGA
Sequence of Receptor tyrosine-protein kinase erbB-4 (Homo sapiens) (Q15303 whole entry): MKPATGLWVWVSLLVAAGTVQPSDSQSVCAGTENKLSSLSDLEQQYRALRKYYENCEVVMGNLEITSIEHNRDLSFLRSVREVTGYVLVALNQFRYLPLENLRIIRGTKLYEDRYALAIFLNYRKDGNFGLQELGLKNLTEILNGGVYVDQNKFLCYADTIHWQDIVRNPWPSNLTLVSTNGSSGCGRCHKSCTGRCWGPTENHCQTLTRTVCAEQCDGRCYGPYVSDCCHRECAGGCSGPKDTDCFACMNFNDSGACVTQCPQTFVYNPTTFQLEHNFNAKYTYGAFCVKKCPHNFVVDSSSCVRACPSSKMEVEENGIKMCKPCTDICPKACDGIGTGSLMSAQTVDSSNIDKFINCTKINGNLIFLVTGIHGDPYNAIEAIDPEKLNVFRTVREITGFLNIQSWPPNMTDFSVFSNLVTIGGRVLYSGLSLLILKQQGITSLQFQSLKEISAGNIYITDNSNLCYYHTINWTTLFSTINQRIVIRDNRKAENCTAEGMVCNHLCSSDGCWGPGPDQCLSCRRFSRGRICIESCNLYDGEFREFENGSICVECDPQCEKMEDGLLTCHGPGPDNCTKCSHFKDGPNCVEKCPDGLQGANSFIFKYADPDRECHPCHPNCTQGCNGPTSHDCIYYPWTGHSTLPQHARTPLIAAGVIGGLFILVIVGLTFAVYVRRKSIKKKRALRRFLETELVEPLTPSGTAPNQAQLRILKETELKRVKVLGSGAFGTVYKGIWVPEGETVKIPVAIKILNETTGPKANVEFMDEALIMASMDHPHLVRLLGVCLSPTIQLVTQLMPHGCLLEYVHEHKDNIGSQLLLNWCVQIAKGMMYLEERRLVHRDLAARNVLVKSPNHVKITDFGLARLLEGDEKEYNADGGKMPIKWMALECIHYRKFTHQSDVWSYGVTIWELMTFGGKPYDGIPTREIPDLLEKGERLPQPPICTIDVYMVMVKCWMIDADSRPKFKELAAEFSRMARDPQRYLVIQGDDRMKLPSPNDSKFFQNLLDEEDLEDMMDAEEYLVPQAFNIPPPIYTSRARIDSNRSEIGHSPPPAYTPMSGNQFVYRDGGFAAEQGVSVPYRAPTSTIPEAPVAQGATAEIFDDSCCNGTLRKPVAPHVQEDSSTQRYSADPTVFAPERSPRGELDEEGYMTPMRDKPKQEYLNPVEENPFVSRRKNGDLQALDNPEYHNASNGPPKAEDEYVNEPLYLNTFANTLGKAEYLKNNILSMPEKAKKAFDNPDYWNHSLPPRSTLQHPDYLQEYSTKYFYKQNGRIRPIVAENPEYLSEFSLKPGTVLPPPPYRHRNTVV

SMILES	inhibition [1] [%]	inhibition [2] [%]	inhibition [3] [%]	inhibition [4] [%]	inhibition [5] [%]	inhibition [6] [%]	inhibition [7] [%]	inhibition [8] [%]	inhibition [9] [%]	inhibition [10] [%]	inhibition [11] [%]	inhibition [12] [%]	inhibition [13] [%]	inhibition [14] [%]	inhibition [15] [%]	inhibition [16] [%]	inhibition [17] [%]	inhibition [18] [%]	inhibition [19] [%]	inhibition [20] [%]
Fc1ccc(-c2nc3n(c2-c2ccncc2)CCS3)cc1	0.86	1.02	1.42	-3.82	-3.6	-0.22	-0.79	6.24	3.74	3.72	7.66	2.13	-1.28	-0.26	-2.49	4.16	1.23	9.02	10	2.18
c1ccc(Oc2ccc(Nc3ncc(-c4ccccc4)o3)cc2)cc1	0.24	-0.18	4.16	-2.63	-2.48	2.07	2.91	4.49	4.79	7.5	9.65	2.67	0.66	2.42	0.76	-0.01	1.41	4.29	5.09	2.19
Nc1nccc(-c2c(-c3ccc(F)cc3)ncn2C2CCC(O)CC2)n1 (stereo not given)	0.86	1.94	15.4	0.36	2.11	-4.93	-1.48	-4.75	14.5	7.37	35.9	1.08	32.1	2.5	14.7	-3.17	4.64	6.79	45.9	5.39
COc1cccc(/C=N/Nc2ncnc3c2cnn3-c2cccc(OC)c2)c1	2.12	2.14	2.04	-1.3	-1.94	1.72	3.83	6.9	9.69	8.19	5.8	1.82	3.68	0.66	1.2	0.2	5.67	5.57	10	-0.09
COc1ccc(C2=C(N3CCc4ccccc43)C(=O)NC2=O)cc1	2.96	1.12	2.08	2.52	0.56	7.52	5.91	10.6	12.4	11	11.3	3.73	6.05	3.74	4.2	4.12	2.07	8.75	12.9	5.39
Fc1ccc(-c2ncn(C3CCNCC3)c2-c2ccnc(Oc3ccc(F)c(F)c3)n2)cc1	1.67	2.65	1.47	-2.47	-2.72	-1.56	0.81	6.95	9.68	6.59	8.76	-0.46	1.58	-4.11	0.57	3.82	3.63	1.82	5.03	1.43
COc1cc(Nc2ncc(-c3ccccc3)o2)cc(OC)c1OC	1.16	-0.28	-0.54	-3.3	-1.26	-6.76	-5.8	-7.25	1.47	-1.44	5.83	-5.87	-2.19	1.05	3.25	0.87	-1.74	-4.19	-2.66	-1.48
